According to PubChem BioAssay (NCATS):
Inconclusive results are not listed. Where a call stands in place of a potency, no number is given. Calls of active or inactive are those of the source. Calls follow the shape of the dose curve; as a rule, active = well fitted curve in the direction sought with a large enough effect; inconclusive = small, poorly fitted or top-dose-only effect, or another doubt; inactive = no such curve, though single readings can be large; an effect the other way counts as inactive or inconclusive.

Experiments:
WaGa = test: qHTS assay to identify novel small-molecules to repurpose for Merkel cell carcinoma treatment (AID 1296009); settings: MCC and control cell lines, CellTiter-Glo viability, 72 h; series mostly up to 46 µM; also: nearly all actives have a fitted effect of over 60% in size
Procedure, shortened: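 Cell viability measured by CellTiter-Glo following 72 hr compound treatment at 37 degree celsius, with NPC and MIPE libraries tested in 8- and 11-point concentration series.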

C33A = test: Primary qHTS to identify gynecologic anti-cancer compounds using libraries of approved drugs and bioactive compounds (AID 1345084); settings: Gynecologic cancer cell panel viability, ATPlite luminescence, 48 h; series mostly up to 57.5 µM; also: nearly all actives have a fitted effect of over 55% in size; also: potency is read from the fitted curve at half-maximal effect
Procedure, shortened: (§1)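 ATP-based viability (ATPlite), 1,000 cells/well, 16 h pre-incubation, 48 h compound at 37 C, 5% CO2, 15 min RT before read.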

CAOV3 = test: as above; settings: Gynecologic cancer cell panel viability, ATPlite luminescence, 48 h; series mostly up to 57.5 µM
Procedure, shortened: as §1

CASKI = test: as above; settings: Gynecologic cancer cell panel viability, ATPlite luminescence, 48 h; series mostly up to 57.5 µM
Procedure, shortened: as §1

Es-2 = test: as above; settings: Gynecologic cancer cell panel viability, ATPlite luminescence, 48 h; series mostly up to 57.5 µM
Procedure, shortened: as §1

HeLa = test: as above; settings: Gynecologic cancer cell panel viability, ATPlite luminescence, 48 h; series mostly up to 57.5 µM
Procedure, shortened: as §1

Hek293T = test: as above; settings: Gynecologic cancer cell panel viability, ATPlite luminescence, 48 h, control line for the selectivity index; series mostly up to 57.5 µM
Procedure, shortened: as §1

JEG-3 = test: as above; settings: Gynecologic cancer cell panel viability, ATPlite luminescence, 48 h; series mostly up to 57.5 µM
Procedure, shortened: as §1

OV90 = test: as above; settings: Gynecologic cancer cell panel viability, ATPlite luminescence, 48 h; series mostly up to 57.5 µM
Procedure, shortened: as §1

PA-1 = test: as above; settings: Gynecologic cancer cell panel viability, ATPlite luminescence, 48 h; series mostly up to 57.5 µM
Procedure, shortened: as §1

SMILES	outcome (WaGa)	Potency (C33A)	Potency (CAOV3)	Potency (CASKI)	Potency (Es-2)	Potency (HeLa)	Potency (Hek293T)	Potency (JEG-3)	Potency (OV90)	Potency (PA-1)
O=C(OCc1ccccc1)c1ccc(O)cc1	inactive	inactive	inactive	inactive	inactive	inactive	inactive	inactive	inactive	inactive
CN(C)CCCSc1ccccc1NC(=O)/C=C/c1ccccc1	inactive	inactive	inactive	inactive	inactive	inactive	inactive	inactive	–	inactive
C=C1[C@H](CO)[C@@H](O)C[C@@H]1n1cnc2c(=O)[nH]c(N)nc21	–	inactive	inactive	inactive	inactive	inactive	inactive	inactive	inactive	inactive
Oc1ccc(/C=C/c2cc(O)cc(O)c2)cc1	–	–	–	–	25.1 µM (active)	–	–	–	–	–
COc1ccc(C[C@H](C)NC[C@@H](O)c2ccc(O)c(NC=O)c2)cc1	–	inactive	inactive	inactive	–	inactive	–	inactive	inactive	inactive
COc1ccc2nc(NC(=O)Nc3ccccc3)sc2c1	–	–	–	12.6 µM (active)	8.91 µM (active)	–	14.1 µM (active)	20 µM (active)	22.4 µM (active)	25.1 µM (active)
N[C@@H](Cc1cc(I)c(Oc2ccc(O)c(I)c2)c(I)c1)C(=O)O	–	inactive	–	inactive	inactive	inactive	inactive	inactive	inactive	inactive
C/C(=C\C(=O)OCCCCCCCCC(=O)O)C[C@@H]1OC[C@H](C[C@@H]2O[C@H]2[C@@H](C)[C@H](C)O)[C@@H](O)[C@H]1O	–	inactive	inactive	inactive	inactive	inactive	inactive	inactive	inactive	inactive
O=C(O)Cc1cc(I)c(Oc2ccc(O)c(I)c2)c(I)c1	–	inactive	inactive	inactive	inactive	inactive	inactive	inactive	inactive	inactive
CC(C)(C)c1ccc(CN2CCN(C(c3ccccc3)c3ccc(Cl)cc3)CC2)cc1 (stereo not given)	–	inactive	inactive	inactive	inactive	inactive	inactive	inactive	inactive	inactive
CC(=O)Nc1ccc(NC(=S)NC(=O)c2ccc(C(C)(C)C)cc2)cc1	–	inactive	inactive	inactive	–	inactive	–	inactive	inactive	10 µM (active)
Nc1ccc(N=Nc2ccccc2)c(N)n1	inactive	inactive	inactive	inactive	inactive	–	inactive	inactive	–	–
O=C1c2ccccc2C(=O)c2c1ccc(O)c2O	–	inactive	inactive	inactive	inactive	inactive	inactive	inactive	inactive	inactive
CCN(CC)CCOCCOC(=O)C(CC)(CC)c1ccccc1	–	inactive	inactive	inactive	inactive	inactive	inactive	inactive	–	inactive
C[C@]12CC[C@@H]3c4ccc(OC(=O)c5ccccc5)cc4CC[C@H]3[C@@H]1CC[C@@H]2O	–	inactive	inactive	inactive	inactive	–	inactive	inactive	inactive	inactive
C[C@H]1O[C@@H](O[C@H]2[C@@H](O)C[C@H](O[C@H]3[C@@H](O)C[C@H](O[C@H]4CC[C@@]5(C)[C@H](CC[C@@H]6[C@@H]5C[C@@H](O)[C@]5(C)[C@@H](C7=CC(=O)OC7)CC[C@]65O)C4)O[C@@H]3C)O[C@@H]2C)C[C@H](O)[C@@H]1O	–	0.0794 µM (active)	0.282 µM (active)	0.447 µM (active)	0.316 µM (active)	0.282 µM (active)	0.316 µM (active)	–	0.631 µM (active)	0.282 µM (active)
CC1CC(OC(=O)C(O)c2ccccc2)CC(C)(C)C1 (stereo not given)	–	inactive	inactive	inactive	inactive	inactive	inactive	inactive	inactive	inactive
CC(=O)Oc1cccc2c1C(=O)c1c(OC(C)=O)cc(C(=O)O)cc1C2=O	–	inactive	–	–	inactive	inactive	–	inactive	–	–
CO[C@H]1C[C@@H]2CC[C@@H](C)[C@@](O)(O2)C(=O)C(=O)N2CCCC[C@H]2C(=O)O[C@H]([C@H](C)C[C@@H]2CC[C@@H](OC(=O)C(C)(CO)CO)[C@H](OC)C2)CC(=O)[C@H](C)/C=C(\C)[C@@H](O)[C@@H](OC)C(=O)[C@H](C)C[C@H](C)/C=C/C=C/C=C/1C	–	inactive	inactive	inactive	inactive	inactive	inactive	inactive	inactive	inactive
C=C1CC[C@H](O)CC1=C/C=C1\CCC[C@]2(C)[C@@H]([C@H](C)/C=C/[C@H](C)C(C)C)CC[C@@H]12	–	inactive	inactive	inactive	inactive	inactive	inactive	inactive	inactive	inactive
O=C(O)CCC(=O)c1ccc(-c2ccccc2)cc1	inactive	inactive	inactive	inactive	inactive	inactive	inactive	inactive	inactive	inactive
